Laboratory results reported in the supplement of paper PMC10077471.
The full ranking holds about 1,900 compounds; the median of “excess over highest single agent (ExcessHSA) synergy score, 6x6 matrix” is about -83, and the lowest 2% start at about -370. Only a selection was taken, and the lowest values are over-represented in it overall.

tested on: NCI-H446; test: excess over highest single agent (ExcessHSA) synergy score, 6x6 matrix; higher = less synergy (more negative = stronger synergy); settings: 72 h; CellTiter-Glo viability

Structure (SMILES)	excess over highest single agent
c1ccc2c(CCNc3ccc(Nc4ccncc4)cc3)c[nH]c2c1 + Cc1sc2c(c1C)C(c1ccc(Cl)cc1)=N[C@@H](CC(=O)OC(C)(C)C)c1nnc(C)n1-2 [NCGC00250412-19]	-76.1
O=C1NC(=O)C(c2cnc3ccccn23)=C1c1cn2c3c(cccc13)CN(C(=O)N1CCOCC1)CC2 + Cc1sc2c(c1C)C(c1ccc(Cl)cc1)=N[C@@H](CC(=O)OC(C)(C)C)c1nnc(C)n1-2 [NCGC00250412-19]	-24.9
CC(C)C[C@H](NC(=O)[C@@H](O)[C@H](N)Cc1ccccc1)C(=O)O + Cc1sc2c(c1C)C(c1ccc(Cl)cc1)=N[C@@H](CC(=O)OC(C)(C)C)c1nnc(C)n1-2 [NCGC00250412-19]	-74.5
Cc1nc(N)ncc1-c1nc(N2CCOCC2)c2sc(C(C)(C)O)cc2n1 + Cc1sc2c(c1C)C(c1ccc(Cl)cc1)=N[C@@H](CC(=O)OC(C)(C)C)c1nnc(C)n1-2 [NCGC00250412-19]	-337
Cc1nnc(C(C)C)n1[C@H]1C[C@H]2CC[C@@H](C1)N2CC[C@H](NC(=O)C1CCC(F)(F)CC1)c1ccccc1 + Cc1sc2c(c1C)C(c1ccc(Cl)cc1)=N[C@@H](CC(=O)OC(C)(C)C)c1nnc(C)n1-2 [NCGC00250412-19]	-88.4
CC1(C)CC(=O)c2c(C(F)(F)F)nn(-c3ccc(C(N)=O)c(N[C@H]4CC[C@H](O)CC4)c3)c2C1 + Cc1sc2c(c1C)C(c1ccc(Cl)cc1)=N[C@@H](CC(=O)OC(C)(C)C)c1nnc(C)n1-2 [NCGC00250412-19]	-379
COC[C@H](NC(=O)c1cnc(C)s1)C(=O)N[C@@H](COC)C(=O)N[C@@H](Cc1ccccc1)C(=O)[C@@]1(C)CO1 + Cc1sc2c(c1C)C(c1ccc(Cl)cc1)=N[C@@H](CC(=O)OC(C)(C)C)c1nnc(C)n1-2 [NCGC00250412-19]	-227
FC(F)(F)c1ccc(Nc2nc3ccc(Oc4ccnc(-c5ncc(C(F)(F)F)[nH]5)c4)cc3[nH]2)cc1 + Cc1sc2c(c1C)C(c1ccc(Cl)cc1)=N[C@@H](CC(=O)OC(C)(C)C)c1nnc(C)n1-2 [NCGC00250412-19]	-7.92
O=c1[nH]c(=O)n([C@H]2C[C@H](O)[C@@H](CO)O2)cc1I + Cc1sc2c(c1C)C(c1ccc(Cl)cc1)=N[C@@H](CC(=O)OC(C)(C)C)c1nnc(C)n1-2 [NCGC00250412-19]	-172
CCOc1cc(/C=C2/C(=O)N(c3ccccc3)N=C2C)cc(Cl)c1OCC(=O)OC + Cc1sc2c(c1C)C(c1ccc(Cl)cc1)=N[C@@H](CC(=O)OC(C)(C)C)c1nnc(C)n1-2 [NCGC00250412-19]	76.6
CN(C)CCN(C)C(=O)c1ccc(NC(=O)Nc2ccc(-c3nc(N4CCOCC4)c4ccn(CC(F)(F)F)c4n3)cc2)cc1 + Cc1sc2c(c1C)C(c1ccc(Cl)cc1)=N[C@@H](CC(=O)OC(C)(C)C)c1nnc(C)n1-2 [NCGC00250412-19]	-272
O=c1[nH]c(=O)n([C@H]2C[C@H](O)[C@@H](CO)O2)cc1F + Cc1sc2c(c1C)C(c1ccc(Cl)cc1)=N[C@@H](CC(=O)OC(C)(C)C)c1nnc(C)n1-2 [NCGC00250412-19]	-390
CC(C)=CC[C@@H](O)C1=CC(=O)c2c(O)ccc(O)c2C1=O + Cc1sc2c(c1C)C(c1ccc(Cl)cc1)=N[C@@H](CC(=O)OC(C)(C)C)c1nnc(C)n1-2 [NCGC00250412-19]	-344
Cc1c(NC(=O)c2ccc(C(C)(C)C)cc2)cccc1-c1cn(C)c(=O)c(Nc2ccc(C(=O)N3CCOCC3)cc2)n1 + Cc1sc2c(c1C)C(c1ccc(Cl)cc1)=N[C@@H](CC(=O)OC(C)(C)C)c1nnc(C)n1-2 [NCGC00250412-19]	-90.9
Clc1ccc(-c2nc3sccn3c2C=NOCc2ccc(Cl)c(Cl)c2)cc1 + Cc1sc2c(c1C)C(c1ccc(Cl)cc1)=N[C@@H](CC(=O)OC(C)(C)C)c1nnc(C)n1-2 [NCGC00250412-19]	-98.8
CC(=O)O/N=C1/C(c2c(O)[nH]c3cc(Br)ccc23)=Nc2ccccc21 + Cc1sc2c(c1C)C(c1ccc(Cl)cc1)=N[C@@H](CC(=O)OC(C)(C)C)c1nnc(C)n1-2 [NCGC00250412-19]	54.4
CC(=O)N1CCN(c2ccc(OCc3nn(C)c(C)c3-c3cccc4c(CCCOc5cccc6ccccc56)c(C(=O)O)n(Cc5cccnc5)c34)cc2)CC1 + Cc1sc2c(c1C)C(c1ccc(Cl)cc1)=N[C@@H](CC(=O)OC(C)(C)C)c1nnc(C)n1-2 [NCGC00250412-19]	97.8
Oc1ccc2ccccc2c1SSc1c(O)ccc2ccccc12 + Cc1sc2c(c1C)C(c1ccc(Cl)cc1)=N[C@@H](CC(=O)OC(C)(C)C)c1nnc(C)n1-2 [NCGC00250412-19]	56.9
COc1ccccc1[C@H](c1cccc2ccccc12)[C@@](C)(C#N)C(=O)N1CCC(c2cccc(C(F)(F)F)c2)CC1 + Cc1sc2c(c1C)C(c1ccc(Cl)cc1)=N[C@@H](CC(=O)OC(C)(C)C)c1nnc(C)n1-2 [NCGC00250412-19]	-352

Structure (SMILES)	excess over highest single agent
COc1cc(CCc2cc(NC(=O)c3ccc(N4CC(C)NC(C)C4)cc3)n[nH]2)cc(OC)c1 (configuration not stated) + Cc1sc2c(c1C)C(c1ccc(Cl)cc1)=N[C@@H](CC(=O)OC(C)(C)C)c1nnc(C)n1-2 [NCGC00250412-19]	-88.8
Cc1cc(SCc2sc(-c3ccc(C(F)(F)F)cc3)nc2C)ccc1OCC(=O)O + Cc1sc2c(c1C)C(c1ccc(Cl)cc1)=N[C@@H](CC(=O)OC(C)(C)C)c1nnc(C)n1-2 [NCGC00250412-19]	-98.3
Nc1ccn([C@@H]2O[C@H](CO)[C@@H](O)[C@@H]2O)c(=O)n1 + Cc1sc2c(c1C)C(c1ccc(Cl)cc1)=N[C@@H](CC(=O)OC(C)(C)C)c1nnc(C)n1-2 [NCGC00250412-19]	-107
CCN(CC)CCn1c(=O)c(Cc2ccc(OC)cc2)nc2ccccc21 + Cc1sc2c(c1C)C(c1ccc(Cl)cc1)=N[C@@H](CC(=O)OC(C)(C)C)c1nnc(C)n1-2 [NCGC00250412-19]	-47.3
O=c1c(-c2ccc(O)cc2)coc2cc(O[C@@H]3O[C@H](CO)[C@@H](O)[C@H](O)[C@H]3O)ccc12 + Cc1sc2c(c1C)C(c1ccc(Cl)cc1)=N[C@@H](CC(=O)OC(C)(C)C)c1nnc(C)n1-2 [NCGC00250412-19]	-180
Cc1cc(OCCCS(C)(=O)=O)cc(C)c1-c1cccc(COc2ccc3c(c2)OC[C@H]3CC(=O)O)c1 + Cc1sc2c(c1C)C(c1ccc(Cl)cc1)=N[C@@H](CC(=O)OC(C)(C)C)c1nnc(C)n1-2 [NCGC00250412-19]	-123
COc1ccc(Nc2cc(-c3cnc(N)nc3)nc(N3CCOCC3)n2)cn1 + Cc1sc2c(c1C)C(c1ccc(Cl)cc1)=N[C@@H](CC(=O)OC(C)(C)C)c1nnc(C)n1-2 [NCGC00250412-19]	3.49
N=C1S/C(=C\c2ccc(-c3ccc4c(c3)C(=O)NC4=O)o2)C(=O)N1c1ccc(Br)cc1 + Cc1sc2c(c1C)C(c1ccc(Cl)cc1)=N[C@@H](CC(=O)OC(C)(C)C)c1nnc(C)n1-2 [NCGC00250412-19]	122
NC1(Cc2ccc(Cl)cc2)CCN(c2ncnc3[nH]ccc23)CC1 + Cc1sc2c(c1C)C(c1ccc(Cl)cc1)=N[C@@H](CC(=O)OC(C)(C)C)c1nnc(C)n1-2 [NCGC00250412-19]	-66
Nc1ccn([C@@H]2O[C@H](CO)[C@@H](O)C2(F)F)c(=O)n1 + Cc1sc2c(c1C)C(c1ccc(Cl)cc1)=N[C@@H](CC(=O)OC(C)(C)C)c1nnc(C)n1-2 [NCGC00250412-19]	-379
Cc1cn([C@@H]2C[C@@H](O)[C@H](CO)O2)c(=O)[nH]c1=O + Cc1sc2c(c1C)C(c1ccc(Cl)cc1)=N[C@@H](CC(=O)OC(C)(C)C)c1nnc(C)n1-2 [NCGC00250412-19]	21.8
CS(=O)(=O)N1CCc2c(-c3cnc(N)nc3)nc(N3CCOCC3)nc21 + Cc1sc2c(c1C)C(c1ccc(Cl)cc1)=N[C@@H](CC(=O)OC(C)(C)C)c1nnc(C)n1-2 [NCGC00250412-19]	-391
COc1cccc2c1CCCC2CCCN1CCN(C2CCCCC2)CC1 (configuration not stated) + Cc1sc2c(c1C)C(c1ccc(Cl)cc1)=N[C@@H](CC(=O)OC(C)(C)C)c1nnc(C)n1-2 [NCGC00250412-19]	-180
Nc1ccn([C@@H]2O[C@H](CO)[C@@H](O)[C@H]2O)c(=O)n1 + Cc1sc2c(c1C)C(c1ccc(Cl)cc1)=N[C@@H](CC(=O)OC(C)(C)C)c1nnc(C)n1-2 [NCGC00250412-19]	-268
CC1(C)CC(=O)c2c(C(F)(F)F)nn(-c3ccc(C(N)=O)c(N[C@H]4CC[C@H](OC(=O)CN)CC4)c3)c2C1 + Cc1sc2c(c1C)C(c1ccc(Cl)cc1)=N[C@@H](CC(=O)OC(C)(C)C)c1nnc(C)n1-2 [NCGC00250412-19]	-482
NS(=O)(=O)OC[C@@H]1C[C@@H](n2ccc3c(N[C@H]4CCc5ccccc54)ncnc32)C[C@@H]1O + Cc1sc2c(c1C)C(c1ccc(Cl)cc1)=N[C@@H](CC(=O)OC(C)(C)C)c1nnc(C)n1-2 [NCGC00250412-19]	-544
CC(C)C[C@H](NC(=O)[C@H](CCc1ccccc1)NC(=O)CN1CCOCC1)C(=O)N[C@@H](Cc1ccccc1)C(=O)N[C@@H](CC(C)C)C(=O)[C@@]1(C)CO1 + Cc1sc2c(c1C)C(c1ccc(Cl)cc1)=N[C@@H](CC(=O)OC(C)(C)C)c1nnc(C)n1-2 [NCGC00250412-19]	-521
O=C(CC12CC3CC(CC(C3)C1)C2)Nc1cccc2nc(NCCNCCO)ccc12 + Cc1sc2c(c1C)C(c1ccc(Cl)cc1)=N[C@@H](CC(=O)OC(C)(C)C)c1nnc(C)n1-2 [NCGC00250412-19]	-112
